We go through 40 compounds from PubChem BioAssay (NCATS).

Molecules are shown by their SMILES. “And” between values parts separate entries of the source, which are not always exact repeats. Equal entries are not always repeated. Results filed as inconclusive are left out. The source made the active and inactive calls. Calls follow the shape of the dose curve; as a rule, active = well fitted inhibition curve with a large enough effect; inconclusive = small, poorly fitted or top-dose-only effect; inactive = flat fitted curve, though single readings scatter.
% is scaled to controls: 0 for no effect and ±100 for the full control effect; potency is read from the fitted curve at half-maximal effect.

A short description of the assay: P-glycoprotein substrates identified in KB-8-5-11 adenocarcinoma cell line, qHTS therapeutic library screen (AID 1346987). Also: nearly all actives have a fitted effect of over 65% in size. The settings on record: KB-8-5-11 (P-gp overexpressing) viability, CellTiter-Glo, 72 h; series mostly up to 44.5 µM; activity change, negative = cytotoxicity: at the top concentration. An excerpt:
The ATP-binding cassette transporters P-glycoprotein (P-gp) is known to limit brain penetration of many chemotherapy drugs. […] As such, we developed a high-throughput screen (HTS) to identify substrates of P-gp from a series of chemical libraries including the National Center for Advancing Translational Sciences Pharmaceutical Collection NPC, 2,816 compounds), testing a total of 10,804 compounds, most of which have known mechanisms of action. We used the CellTiter-Glo viability assay to test library compounds against the parental KB-3-1 human cervical adenocarcinoma cell line and the colchicine-selected sub-line KB-8-5-11 that over-expresses P-gp. KB-8-5-11 cells were also tested in the presence of a P-gp inhibitor (tariquidar) to assess reversability of transporter-mediated resistance. Of the tested compounds, a total of 90 P-gp substrates were identified including 55 newly identified P-gp substrates. Substrates were confirmed using an orthogonal killing assay against HEK-293 cells transfected with P-gp. As exemplars, we confirmed that […] (cyclin-dependent kinase inhibitor); AT9283, (Janus kinase 2/3 inhibitor); ispinesib (kinesin spindle protein inhibitor); gedatolisib (PKI-587, phosphoinositide 3-kinase/mammalian target of rampamycin inhibitor); GSK-690693 (AKT inhibitor); and KW-2478 (heat shock protein 90 inhibitor) were substrates , and direct ATPase stimulation was assessed. ABCG2 was also found to confer high levels of resistance to AT9283, GSK-690693 and gedatolisib, while ispinesib, AT7519 and KW-2478 were weaker substrates.
The HeLa derivative cell line, KB-3-1, and its colchicine-selected, P-gp-overexpressing subline, KB-8-5-11 were maintained in DMEM with 10% FCS and Pen/Strep with glutamine at 37 degree C in 5% CO2. For KB-8-5-11 cells, colchicine was added to the medium at a concentration of 100 ng/mL. HEK-293 cells transfected with empty vector (pcDNA) or vector containing human ABCB1 (MDR-19) or ABCG2 (R-5) have been described previously (Robey, Lin, Qiu, Chan & Bates, 2011) and were maintained in EMEM supplemented with 10% FCS, Pen/Strep and glutamine with 2 mg/ml G418 to select for the expression of the transporter. Cultures were confirmed to be free of mycoplasma infection using the MycoAlert Mycoplasma Detection Kit (Lonza, Walkersville, MD). For the screen, assay medium was identical to culture medium except for KB-8-5-11 where colchicine was excluded from the medium.
All cell lines were plated into 1536-well plates at 500 cells/well in 5 uL media. Compounds were then pinned in dose-response using a 1536-head pin tool (Kalypsis, San Diego, CA) and plates were incubated at 37 degree C in 5% CO2 for an additional 72 h. CellTiter-Glo reagent (Promega) was dispensed into the wells, incubated for 5 min and luminescence was read on a ViewLux instrument (Perkin-Elmer). Cytotoxic compounds were defined as those that yielded a curve class of -1.1, -1.2, -2.1, -2.2, -2.3, or -2.4, a maximum response of >50% and an AC50 of < 10 uM. Cherry-picked hits from screening analysis were tested with both the KB pair of cell lines, and the pcDNA (empty vector control) and MDR-19 (P-gp overexpressing) pair were tested, in the absence and presence of tariquidar.
(In general: qHTS replaces the single test concentration by a dilution series.)
In the case of `CCCCc1ncc(/C=C(\Cc2cccs2)C(=O)O)n1Cc1ccc(C(=O)O)cc1`, the Potency entry is “inactive”. As to `CCCn1cnc2c1c(=O)n(CCCCC(C)=O)c(=O)n2C`, the “activity change, negative = cytotoxicity” value is -20.2% (inactive). Take `CCN(CC)CCSC(=O)C(c1ccccc1)c1ccccc1`: the Potency result was “inactive”.

Take `COc1ccc(Cl)cc1C(=O)NCCc1ccc(S(=O)(=O)NC(=O)NC2CCCCC2)cc1`: the Potency result was “inactive”. With `CC12CCC(CC1)C(C)(C)O2`, the “activity change, negative = cytotoxicity” value is 3.8% (inactive). As for `N[C@H](C(=O)O)c1ccc(O)cc1`, the “activity change, negative = cytotoxicity” value is -6.94% (inactive). The same measure, in the same setting: the result for `COc1ccc2c(c1)C(=O)N(CCc1ccc(S(=O)(=O)NC(=O)NC3CCCCC3)cc1)C(=O)C2(C)C` reads -23.1% (inactive); that for `CC(COc1ccccc1)NC(C)C(O)c1ccc(O)cc1` (stereo not given), 11% [at 17.3 µM] (inactive).

`CN(N=O)C(=O)N[C@@H]1[C@@H](O)[C@H](O)[C@@H](CO)O[C@@H]1O`: the “activity change, negative = cytotoxicity” value was -6.47% [at 17.3 µM] (inactive). Turning to `CCCCN1CCCC[C@H]1C(=O)Nc1c(C)cccc1C`, the Potency entry was “inactive”.

With `CC(C)c1c(C(=O)Nc2ccccc2)c(-c2ccccc2)c(-c2ccc(F)cc2)n1CC[C@@H](O)C[C@@H](O)CC(=O)O`, the Potency entry was “inactive”.

Consider `O=C1O[C@H](CO)[C@@H](O)[C@H](O)[C@H]1O`, for which the “activity change, negative = cytotoxicity” value was 4.28% (inactive). With `CC1(C)S[C@@H]2[C@H](NC(=O)Cc3ccccc3)C(=O)N2[C@H]1C(=O)O` (tested in a mixture with another compound), the “activity change, negative = cytotoxicity” value is -6.28% (inactive). `CC1(C)Oc2ccc(C#N)cc2[C@@H](N2CCCC2=O)[C@@H]1O`: the Potency result was “inactive”. Regarding `CCN(CC)C(=O)Nc1ccc(OCC(O)CNC(C)(C)C)c(C(C)=O)c1` (stereo not given), the Potency result was “inactive”. On the same count and under the same terms, the result for `Cn1c(=O)c2c(ncn2CC2OCCO2)n(C)c1=O` reads “inactive”. For the compound `Nc1ccc(S(=O)(=O)Nc2nccs2)cc1`, the Potency entry was “inactive”.

Consider `CN(C)CC[C@@H](c1ccc(Cl)cc1)c1ccccn1`, for which the “activity change, negative = cytotoxicity” value was 0.89% (inactive). For `CC[C@@]1(c2ccccc2)NC(=O)N(C)C1=O`, the “activity change, negative = cytotoxicity” value was 2.63% (inactive). As for `Oc1cn2c(n1)Nc1ccc(Cl)c(Cl)c1C2`, the Potency was 18.4 nM (active) and 20.6 nM (active). With `C[C@H]1O[C@@H](n2cc(F)c(=O)[nH]c2=O)[C@H](O)[C@@H]1O`, the “activity change, negative = cytotoxicity” value is 0.879% (inactive).

Turning to `CN1CCC[C@@H]1Cc1c[nH]c2ccc(CCS(=O)(=O)c3ccccc3)cc12`, the Potency result was “inactive”.

On to `Cc1cccc(Nc2cc(Cl)nc(SCC(=O)O)n2)c1C`, for which the Potency entry is “inactive”. As to `CN1[C@@H]2CC[C@H]1CC(OC(=O)C(O)c1ccccc1)C2` (stereo not given in full), the Potency result was “inactive”. Turning to `NC(CSCC(=O)O)C(=O)O` (stereo not given), the “activity change, negative = cytotoxicity” value is -3.07% (inactive).

Take `CCOc1nc2cccc(C(=O)O)c2n1Cc1ccc(-c2ccccc2-c2nn[nH]n2)cc1`: the Potency result was “inactive”. As to `O=c1[nH]c(=O)c2[nH]c(=O)[nH]c2[nH]1`, the Potency entry was “inactive”. Turning to `CC1=C(C/C=C(\C)CCC[C@H](C)CCC[C@H](C)CCCC(C)C)C(=O)c2ccccc2C1=O`, the “activity change, negative = cytotoxicity” value was 0.705% (inactive). With `COc1ccccc1O`, the Potency result is “inactive”. `N[C@@H](CSSC[C@H](N)C(=O)O)C(=O)O`: the “activity change, negative = cytotoxicity” value was 9.63% (inactive).

With `NS(=O)(=O)c1cc2c(cc1Cl)NC(CSCc1ccccc1)=NS2(=O)=O`, the “activity change, negative = cytotoxicity” value was -8.95% [at 17.3 µM] (inactive). As to `Cc1cc(CC(=O)O)n(C)c1C(=O)c1ccc(Cl)cc1`, the Potency result is “inactive”. Turning to `O=C1OC(OC(=O)c2cccnc2Nc2cccc(C(F)(F)F)c2)c2ccccc21` (stereo not given), the “activity change, negative = cytotoxicity” value was -2.36% (inactive). Take `CC[N+](CC)(CC)CCOc1ccc(/C=C/c2ccccc2)cc1`: the Potency entry is “inactive”. `O=C1NS(=O)(=O)c2ccccc21`: the “activity change, negative = cytotoxicity” value was 15.5% (inactive). With `CCN(CC)CCCC(C)Nc1c2ccc(Cl)cc2nc2ccc(OC)cc12` (stereo not given), the Potency was 6.32 µM (active). As for `CCN(CC)CCOC(=O)C1(C2CCCCC2)CCCCC1`, the “activity change, negative = cytotoxicity” value is -18.2% (inactive). `Nc1ccc(S(=O)(=O)Nc2ccc(Cl)nn2)cc1`: the Potency result was “inactive”. In the case of `CC1(C)CO[C@@H](CC(=O)O)CN1`, the “activity change, negative = cytotoxicity” value is 16.7% (inactive). Same read-out and setting: the result for `Cn1cc[nH]c1=S` reads 3.3% [at 17.3 µM] (inactive).
